PKA inh – PKA (human) kinase inhibition. P17612. PKA Kemptide phosphorylation, Kinase-Glo ATP luminescence. inhibition, % at 6 µM. 0.1% of 65,000 active. AID 524;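 active = inhibition above the screen-wide mean inhibition plus 3 SD, cut at about 21% in these data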
Hsp90 block – displaces geldanamycin probe from tumor Hsp90; P07900; NCI-N417 lysate Hsp90, Cy3B-geldanamycin FP displacement; inhibition, % at 30 µM; 0.35% of 64,000 active; AID 429;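 active = inhibition above 50%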
Cdc25B inh – inhibitors of human Cdc25B phosphatase | recombinant Cdc25B, OMFP fluorescence Ex485/Em525 | AID 368 | inhibition, %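 (compounds tested at 10 µM final in the well)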 | 0.1% of 65,000 active; in the data active = inhibition above about 50%
ROCK2 blocker – blocks human Rho kinase 2 activity; O75116; purified ROCK2, Kinase-Glo ATP depletion luminescence; inhibition, % at 6 µM; 0.35% of 60,000 active; AID 604;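 active = inhibition above the screen-wide mean inhibition plus 3 SD, cut at about 18% in these data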
DUSP1 inh – blocks human MKP-1 phosphatase activity | P28562 | recombinant MKP-1, OMFP hydrolysis fluorescence | inhibition, %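 (compounds tested at a single concentration somewhere between 10 and 100 µM)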 | 0.15% of 65,000 active;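 active = inhibition above about 50%, limit read from the data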
JNK3 inh – blocks human JNK3 kinase activity; P53779; purified JNK3 kinase activity, HTS; inhibition, % at 8 µM; 0.61% of 60,000 active; AID 746; in the data active = inhibition above about 17%
Large screens that a line does not name were inactive. Rows were chosen to be rich in hits. Some 1% of all compounds tested hit in one or more screens of this group.

O=Nc1ccc2oc(=O)ccc2c1	none (no result: PKA inh, Cdc25B inh, ROCK2 blocker, DUSP1 inh, JNK3 inh)
Oc1ccc(-c2nc(-c3ccc(O)c(O)c3)cs2)cc1	Hsp90 block 99
CC1CCCCC1NS(=O)(=O)c1ccc(S(=O)(=O)NCc2ccncc2)cc1 (centres undefined)	DUSP1 inh 81
O=C(c1cccn2c(=O)c3ccc(Cl)cc3nc12)N1CCN(Cc2ccc3c(c2)OCO3)CC1	DUSP1 inh 64 (no result: ROCK2 blocker, JNK3 inh)
O=C(c1cccs1)N(Cc1ccco1)C1CCS(=O)(=O)C1 (centres undefined)	none
COc1ccc(OC)c(NC(=O)CSc2nnc(Cc3cccn3C)n2CCc2ccccc2)c1	DUSP1 inh 65
Cc1cccc(NC(=O)c2c(O)c3cccc4c3n(c2=O)CCC4)n1	Hsp90 block 50
O=C(c1sc2ccccc2c1Cl)N(Cc1ccco1)C1CCS(=O)(=O)C1 (centres undefined)	Hsp90 block 54
CCCCOc1ccc(C(=O)NCC(=O)NCC(=O)OCC)cc1	Cdc25B inh 91
CC(C)(C)c1onc(OCP(=O)(O)O)c1CC(N)C(=O)O (centres undefined)	none (no result: PKA inh, Cdc25B inh, ROCK2 blocker, DUSP1 inh, JNK3 inh)
Oc1cc(O)cc(/C=C/c2ccc(O)c(O)c2)c1	Hsp90 block 108 (no result: PKA inh, Cdc25B inh, ROCK2 blocker, DUSP1 inh, JNK3 inh)
Cc1cc(-c2nnc3n2CCCCC3)c(C)n1-c1ccccc1	none
Oc1cc(O)c2c(c1)O[C@H](c1ccc(O)c(O)c1)[C@@H](O)C2	Hsp90 block 70 (no result: PKA inh, Cdc25B inh, ROCK2 blocker, DUSP1 inh, JNK3 inh)
COc1cc(C(=O)NCC2CCCO2)ccc1OCc1c(C)noc1C (centres undefined)	none (no result: Hsp90 block, ROCK2 blocker, JNK3 inh)
COc1ccc(NCc2cc3cc(OC)ccc3[nH]c2=O)cc1	Hsp90 block 88
COc1ccc2[nH]c(=O)c3c(c2c1)OC(C)(C)C=C3	ROCK2 blocker 23
CCn1c(=O)cc(OCC(=O)Nc2ccc(Cl)cn2)c2ccccc21	none
CCOC(=O)N1CCC(NC(=O)c2cn(-c3ccc(OC)cc3)c(=O)c3ccccc23)CC1	none
O=C(COc1ccccc1)N1CCN(S(=O)(=O)c2cccs2)CC1	Cdc25B inh 61 (no result: Hsp90 block)
CCOC(=O)c1oc2c(O)c(O)ccc2c(=O)c1-c1nncn1-c1ccccc1	Hsp90 block 61
CCCCCCCC/C=C\CCCCCCCC(=O)NCCO	none (no result: PKA inh, Cdc25B inh, ROCK2 blocker, DUSP1 inh, JNK3 inh)
COc1ccc(S(=O)(=O)N(C)CC(=O)N2CCC(C(N)=O)CC2)cc1Cl	Hsp90 block 73
COC(=O)c1c(NC(=O)Cc2cccs2)sc(C)c1C	JNK3 inh 18 (no result: Hsp90 block)
OC(CN1CCC(Cc2ccc(F)cc2)CC1)c1ccc(Cl)cc1 (centres undefined)	none (no result: PKA inh, Cdc25B inh, ROCK2 blocker, DUSP1 inh, JNK3 inh)
N#Cc1c(NCc2ccccc2)ccnc1NCc1cccnc1	JNK3 inh 75
CCOC(=O)N1CCC(NC(=O)c2ccc3c(c2)sc2nc(-c4ccc(OC)cc4)cn23)CC1	none
Cc1cccc2nc(Cn3c(=O)n(CCC(=O)NCc4ccco4)c(=O)c4ccccc43)cc(=O)n12	none
CC(C)(C)NCC(O)COc1nsnc1N1CCOCC1 (centres undefined)	none (no result: PKA inh, Cdc25B inh, ROCK2 blocker, DUSP1 inh, JNK3 inh)
O=C(CN1CCN(Cc2ccccc2)CC1)N1CCCc2c1c(=O)oc1ccc(O)cc21	none
CCc1ccc(-c2nnn(CCC(=O)OC)n2)cc1	Hsp90 block 103
CCOC(=O)N1CCC(NC(=O)c2cccn3c(=O)c4cc(Br)ccc4nc23)CC1	DUSP1 inh 53 (no result: ROCK2 blocker, JNK3 inh)
COc1cc(NCCCN(CC(C)C)CC(C)C)c2ncccc2c1Cl	none (no result: PKA inh, Cdc25B inh, ROCK2 blocker, DUSP1 inh, JNK3 inh)
O=c1c2cc(N3CCOCC3)ccc2[nH]c(=S)n1Cc1ccco1	DUSP1 inh 81 (no result: ROCK2 blocker, JNK3 inh)
COc1cc(NCC(O)CN(CC(C)C)CC(C)C)c2nc(C)ccc2c1 (centres undefined)	none (no result: PKA inh, Cdc25B inh, ROCK2 blocker, DUSP1 inh, JNK3 inh)
CC1=C(C(=O)O)N2C(=O)[C@@H](NC(=O)C(N)C3=CCC=CC3)[C@H]2SC1 (some centres undefined)	none (no result: PKA inh, Cdc25B inh, ROCK2 blocker, DUSP1 inh, JNK3 inh)
CC(=O)c1sc(Nc2ccccn2)nc1C	JNK3 inh 23
Cc1cc(C(=O)CSc2nnc(-c3ccco3)o2)c(C)n1CC1COc2ccccc2O1 (centres undefined)	none
CC(Sc1ccc2ccccc2n1)C(=O)O (centres undefined)	JNK3 inh 39
COc1ccc(C(=O)n2nc(-c3ccccc3)nc2N)cc1OC	JNK3 inh 49
CC(=O)c1sc(N2C(=O)c3oc4ccccc4c(=O)c3C2c2ccc(C)o2)nc1C (centres undefined)	none
Fc1ccc2nc3[nH]c4ccccc4c3nc2c1	JNK3 inh 37
CC(C)c1ccc(-c2nnn(CCC(=O)O)n2)cc1	none
CCCN1Cc2cccc(C(=O)NCc3ccc4c(c3)OCO4)c2C1=O	JNK3 inh 24
O=C(O)CC1Sc2ccccc2NC1=O (centres undefined)	none
Nc1c(S(=O)(=O)c2cccc(Cl)c2)c2nc3ccccc3nc2n1/N=C/c1ccc(O)c(O)c1	PKA inh 31, Hsp90 block 59
CCCn1c(=O)n(C)c(=O)c2c3oc(=O)c(NC(=O)c4ccc(F)cc4)cc3[nH]c21	none
N#C/C(C(=O)NCc1ccccc1)=C1\SC(CCO)C(=O)N1c1ccccc1 (centres undefined)	Cdc25B inh 84
N#Cc1c(-c2ccco2)nc(SCc2ccc(F)cc2)[nH]c1=O	JNK3 inh 33
O=C(Nc1ccc(N2CCOCC2)cc1)c1ccc2nc(-c3ccco3)c(-c3ccco3)nc2c1	none
Cn1cccc1Cc1nnc(SCC(=O)Nc2ccc(F)cc2)n1CCc1ccccc1	none
COc1cc(CC(=O)Nc2sccc2C(N)=O)cc(OC)c1OC	JNK3 inh 56
CCCCCCCCCCCCC/C=C/C(O)C(N)CO (centres undefined)	none (no result: PKA inh, Cdc25B inh, ROCK2 blocker, DUSP1 inh, JNK3 inh)
COc1cc(C(=O)Nc2nccs2)ccc1OCc1c(C)noc1C	JNK3 inh 21
COc1ccc(CC(=O)NCc2ccccc2)cc1S(=O)(=O)N1CCOCC1	none
COc1ccc(CC(=O)Nc2nc3ccccc3s2)cc1S(=O)(=O)N1CCOCC1	JNK3 inh 37
CCOC(=O)c1ccc(Cn2cnc3ccccc3c2=O)cc1	JNK3 inh 39
O=c1[nH]c2cc(C(F)(F)F)ccc2n1-c1cc(C(F)(F)F)ccc1O	Hsp90 block 59 (no result: PKA inh, Cdc25B inh, ROCK2 blocker, DUSP1 inh, JNK3 inh)
CCOC(=O)CNC(=O)CNC(=O)c1ccc(OC)cc1	none
CCS(=O)(=O)NCc1ccc2[nH]c3c(c2c1)CCCC3	Hsp90 block 71
CC(Sc1cccc2cccc(C(=O)O)c12)C(=O)O (centres undefined)	none
O=C(O)c1cccc(N2CCCC2)c1	none
Cc1c(C(=O)N2CCCCC2)sc(N)c1C#N	ROCK2 blocker 26
O=C1NCCCc2c1oc1ccc(O)cc21	Cdc25B inh 50
COc1cc(Nc2c3ccc(Cl)cc3nc3ccc(OC)cc23)c2ncccc2c1	none (no result: PKA inh, Cdc25B inh, ROCK2 blocker, DUSP1 inh, JNK3 inh)
N#Cc1ccc(OCC(=O)N2CCN(S(=O)(=O)c3cccs3)CC2)cc1	none
Cc1ccc(Nc2ncc3c(n2)CC(c2ccco2)CC3=O)c(C)c1 (centres undefined)	Cdc25B inh 78
COc1ccccc1N1CCN(CCN(C(=O)c2ccc(I)cc2)c2ccccn2)CC1	none (no result: PKA inh, Cdc25B inh, ROCK2 blocker, DUSP1 inh, JNK3 inh)
C[N+](C)(C)CCC(=O)c1cccc2ccccc12	none (no result: PKA inh, Cdc25B inh, ROCK2 blocker, DUSP1 inh, JNK3 inh)
CCCn1c(=O)c(C(=O)Nc2nnc(C)s2)c(O)c2ccccc21	none
O=C(NC1CC1)c1c[nH]c2ccc(S(=O)(=O)Nc3cccc(C(F)(F)F)c3)cc2c1=O	DUSP1 inh 52
CCCCCCCC/C=C\CCCCCCCC(=O)NCCc1ccc(O)c(O)c1	Hsp90 block 84 (no result: PKA inh, Cdc25B inh, ROCK2 blocker, DUSP1 inh, JNK3 inh)

Screens deposited in PubChem BioAssay by several laboratories.
